From PubChem BioAssay
Calls of active or inactive are those of the source.

Legend:
[1] = tested on: Plasmodium falciparum Sir2 (PF13_0152, Sir2A); assay: Plasmodium falciparum Sir2A binding compounds – biochemical, small-molecule microarray, 635 nm fluorescence, primary screen (AID 1098); conditions: fluorescence 635 nm, higher = more signal;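 also: score merges spot fluorescence intensity with its signal-to-noise ratio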
[2] = probe aDKK1 binding to arrayed compounds – biochemical, biotinylated probe, 635/667 nm fluorescence, primary screen (AID 1099); conditions: small-molecule microarray, higher = more signal;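 also: score merges 667nm spot fluorescence with signal to noise across triplicate slides; reference of the scale not given here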
[3] = probe aCHRDL2 binding to arrayed compounds – biochemical, biotinylated probe, 635/667 nm fluorescence, primary screen (AID 1100); conditions: small-molecule microarray, higher = more signal
[4] = change in splice reporter luminescence, either direction, cell-based, HEK293, spliceosome inhibition project, primary screen (AID 1101); conditions: HEK293 splicing luciferase reporter, 24 h, higher = more signal, called active from +8 up or from −8 down;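 also: HEK293 cells carrying a splicing-competent luciferase reporter gene; test concentration not given here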
[5] = biological target: Fibroblast growth factor 10 (Homo sapiens) (UniProt O15520); assay: compounds binding fibroblast growth factor 10 – biochemical, small-molecule microarray, 635 nm fluorescence, primary screen (AID 1102); conditions: FGF10 binding, fluorescence 635 nm, higher = more signal
[6] = tested on: glycogen synthase kinase-3 (GSK3A per assay name; protocol says GSK3B); assay: compounds binding glycogen synthase kinase-3 – biochemical, small-molecule microarray, 635 nm fluorescence, GSK3A, primary screen (AID 1103); conditions: fluorescence 635 nm, higher = more signal; also: the record names both GSK3A and GSK3B
[7] = biological target: Epidermal growth factor receptor (Homo sapiens) (UniProt P00533); assay: compounds binding epidermal growth factor receptor – biochemical, small-molecule microarray, 635 nm fluorescence, primary screen (AID 1104); conditions: EGFR binding, higher = more signal;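 also: score merges 667 nm emission intensity with spot signal to noise over triplicate slides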
[8] = biological target: Follistatin-related protein 3 (Homo sapiens) (UniProt O95633); assay: compounds binding follistatin-related protein 3 – biochemical, small-molecule microarray, 635 nm fluorescence, primary screen (AID 1105); conditions: FSTL3 binding, higher = more signal;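 also: score merges emission near 667 nm and signal to noise per printed spot across three slides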
[9] = biological target: Dickkopf-related protein 1 (Homo sapiens) (UniProt O94907); assay: small molecules binding DKK1 protein – biochemical, small-molecule microarray, 635 nm fluorescence scan, primary screen (AID 1106); conditions: higher = more signal;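 also: score merges emission near 667 nm with signal to noise over three replicate slides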
[10] = tested on: Inhibin beta A chain (activin A); assay: small molecules binding activin A – biochemical, small-molecule microarray, 635 nm fluorescence scan, primary screen (AID 1107); conditions: INHBA, higher = more signal;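 also: mouse activin A protein probed at 4.33 µg/mL on printed slides; score merges bound-protein fluorescence near 667 nm with spot signal-to-noise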

Chain of Follistatin-related protein 3 (Homo sapiens) (O95633 whole entry, looked up): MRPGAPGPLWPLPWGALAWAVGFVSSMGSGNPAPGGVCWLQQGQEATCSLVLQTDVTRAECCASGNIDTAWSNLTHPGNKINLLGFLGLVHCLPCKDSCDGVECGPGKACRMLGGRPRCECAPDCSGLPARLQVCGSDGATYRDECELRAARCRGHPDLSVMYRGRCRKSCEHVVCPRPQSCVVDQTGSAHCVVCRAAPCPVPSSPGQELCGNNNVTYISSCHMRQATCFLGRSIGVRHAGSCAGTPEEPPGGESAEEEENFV
Chain of Fibroblast growth factor 10 (Homo sapiens) (O15520 whole entry, looked up): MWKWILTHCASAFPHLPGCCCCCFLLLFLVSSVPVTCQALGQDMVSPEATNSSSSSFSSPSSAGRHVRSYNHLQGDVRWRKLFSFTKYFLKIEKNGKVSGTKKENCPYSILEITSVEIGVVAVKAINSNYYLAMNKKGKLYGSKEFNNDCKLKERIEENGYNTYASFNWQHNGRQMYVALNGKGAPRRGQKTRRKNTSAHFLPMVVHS
Chain of Dickkopf-related protein 1 (Homo sapiens) (O94907 whole entry, looked up): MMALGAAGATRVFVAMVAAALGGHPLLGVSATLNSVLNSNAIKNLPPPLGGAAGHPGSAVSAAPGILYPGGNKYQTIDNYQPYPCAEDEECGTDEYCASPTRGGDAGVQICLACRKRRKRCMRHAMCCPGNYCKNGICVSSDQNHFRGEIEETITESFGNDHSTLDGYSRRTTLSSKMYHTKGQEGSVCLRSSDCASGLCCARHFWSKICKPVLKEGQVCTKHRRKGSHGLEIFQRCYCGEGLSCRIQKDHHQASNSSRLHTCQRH
Chain of Epidermal growth factor receptor (Homo sapiens) (P00533 whole entry, looked up): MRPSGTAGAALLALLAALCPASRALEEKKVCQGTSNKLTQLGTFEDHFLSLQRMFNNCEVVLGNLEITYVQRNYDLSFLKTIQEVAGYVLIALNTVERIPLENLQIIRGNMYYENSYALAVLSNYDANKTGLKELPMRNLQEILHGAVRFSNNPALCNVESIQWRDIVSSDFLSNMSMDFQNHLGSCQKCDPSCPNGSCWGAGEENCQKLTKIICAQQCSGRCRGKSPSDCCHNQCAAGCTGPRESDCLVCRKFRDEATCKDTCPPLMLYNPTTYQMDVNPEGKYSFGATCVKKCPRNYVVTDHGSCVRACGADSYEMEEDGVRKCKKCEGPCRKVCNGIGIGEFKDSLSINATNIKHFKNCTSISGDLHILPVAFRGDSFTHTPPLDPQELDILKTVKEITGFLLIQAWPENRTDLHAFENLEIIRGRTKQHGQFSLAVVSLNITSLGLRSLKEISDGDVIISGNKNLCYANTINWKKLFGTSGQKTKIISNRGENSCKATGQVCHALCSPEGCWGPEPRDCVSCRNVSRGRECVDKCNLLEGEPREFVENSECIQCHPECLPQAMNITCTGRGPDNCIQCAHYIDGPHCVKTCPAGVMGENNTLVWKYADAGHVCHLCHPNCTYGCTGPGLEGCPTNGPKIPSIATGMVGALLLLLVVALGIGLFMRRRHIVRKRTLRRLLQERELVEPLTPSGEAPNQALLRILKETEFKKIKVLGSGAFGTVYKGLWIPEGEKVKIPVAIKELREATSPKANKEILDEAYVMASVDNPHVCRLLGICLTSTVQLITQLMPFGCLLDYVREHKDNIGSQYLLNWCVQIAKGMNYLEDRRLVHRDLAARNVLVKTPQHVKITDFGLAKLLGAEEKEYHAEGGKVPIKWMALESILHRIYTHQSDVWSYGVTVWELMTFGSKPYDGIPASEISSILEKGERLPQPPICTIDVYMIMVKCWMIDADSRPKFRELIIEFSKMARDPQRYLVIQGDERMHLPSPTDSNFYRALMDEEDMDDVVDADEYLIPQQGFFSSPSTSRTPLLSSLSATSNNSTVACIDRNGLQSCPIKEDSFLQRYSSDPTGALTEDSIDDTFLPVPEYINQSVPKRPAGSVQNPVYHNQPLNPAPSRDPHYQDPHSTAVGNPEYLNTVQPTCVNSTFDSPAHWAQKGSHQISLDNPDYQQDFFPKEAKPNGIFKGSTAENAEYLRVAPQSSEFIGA

Row | Structure (SMILES) | composite z-score [1] | composite z-score [2] | composite z-score [3] | z-score [4] | composite z-score [5] | composite z-score [6] | composite z-score [7] | composite z-score [8] | composite z-score [9] | composite z-score [10]
1 | CCOC(=O)[C@H](CC(C)C)NC(=O)CCC1CC(OC(=O)NCc2ccc3c(c2)OCO3)CC2(CCCC(COC(=O)NCCOC)O2)O1 (stereo not given in full) | 0.622 | -0.27 | -0.261 | -0.191 (inactive) | 0.495 | 0.627 | 0.184 | 0.864 | 0.336 | 0.637
2 | CCOC(=O)[C@H](CC(C)C)NC(=O)CCC1CC(OC(=O)NCc2ccc3c(c2)OCO3)CC2(CCCC(COC(=O)NCCOc3ccccc3)O2)O1 (stereo not given in full) | 0.543 | 0.0931 | -0.537 | -0.149 (inactive) | 0.866 | 0.994 | 0.224 | 1.22 | 0.826 | 0.267
3 | COc1ccc(COC(=O)NN=C2C[C@@H](O)[C@@H](O)[C@@H]3[C@@H]4C(=O)N(C(C)(C)C)C(=O)[C@@H]4CC[C@@H]23)cc1 | 0.182 | -0.163 | -0.64 | 0.992 (inactive) | 0.189 | 0.787 | 0.314 | 0.967 | 1.16 | -0.105
4 | COC(=O)CC=C[C@@H](C)[C@@H](C=NOC(C)CN1CCCc2nc(C)c(C)cc21)NS(=O)(=O)c1ccc(C)cc1 (stereo not given in full) | 0.268 | 0.219 | -0.296 | 0.218 (inactive) | 0.65 | 0.793 | 0.568 | 1.01 | 0.829 | 0.932
5 | O=C(NN=C1C[C@@H](O)[C@@H](O)[C@@H]2[C@@H]3C(=O)N(Cc4ccc5c(c4)OCO5)C(=O)[C@@H]3CC[C@@H]12)OCc1ccccc1 | -0.0768 | 0.618 | 0.828 | -1.41 (inactive) | -0.319 | -0.456 | -0.254 | -0.408 | -0.465 | 0.319
6 | CC(C)C(=O)N[C@H]1CCCN1C(=O)C=Cc1ccccc1 | 0.0571 | -0.0477 | -0.43 | 0.539 (inactive) | 1.07 | 0.823 | 0.43 | 0.722 | 0.634 | 0.0551
7 | CCOC(=O)CCN1C(=O)[C@H]2[C@H]3[C@H](O)[C@H](O)CC(=NNC(=O)OCc4ccccc4)[C@H]3CC[C@H]2C1=O | 0.108 | -0.467 | -1.17 | 0.325 (inactive) | -0.193 | -0.296 | 0.345 | 0.373 | 0.766 | 1.62
8 | OC[C@H]1O[C@H](C#Cc2ccccc2)C=C[C@@H]1O | 0.721 | -0.301 | -0.385 | 0.072 (inactive) | 0.194 | 0.356 | 0.506 | 0.546 | 0.546 | 0.408
9 | COC(=O)CC=C[C@@H](C)[C@@H](C=NOC[C@@H](O)COCc1ccco1)OC | 1.05 | -0.589 | -1.34 | -0.485 (inactive) | -0.469 | 0.149 | -0.446 | -0.0313 | 1.15 | 0.533
10 | C=CC[C@@H]1C=C[C@H](ON=C(C)CCN2CCCc3nc(C)c(C)cc32)[C@@H](CO)O1 | 1.14 | 0.381 | 0.331 | 0.0487 (inactive) | 1.01 | 1.15 | 0.759 | 1.47 | 1.32 | 2.04
11 | O=C1C=C[C@@H](O)[C@@H]2[C@@H]3C(=O)N(C4CCCCC4)C(=O)[C@@H]3CC[C@@H]12 | 0.252 | -0.0259 | -0.369 | 2.14 (inactive) | 1.07 | 0.708 | 0.378 | 0.797 | 0.844 | 0.234
12 | O=C(NCCC[N+]1=CC=NC1c1ccccc1)N1CCCc2nc(-c3ccc(Br)cc3)ccc21 (stereo not given) | 1.02 | -0.128 | -0.346 | -0.106 (inactive) | 0.0448 | 0.212 | 0.221 | -0.0767 | 0.42 | 0.435
13 | CO[C@@H]1C=CCC(=O)N[C@@H](C)C(=O)OC[C@@H](NS(=O)(=O)c2ccc(C)cc2)[C@H](C)C=CCC(=O)OC[C@H]1C | -0.401 | -0.298 | -0.748 | -0.275 (inactive) | 0.238 | -0.0731 | 0.329 | 0.828 | 0.359 | 0.976
14 | C=CC[C@@H]1C=C[C@H](ON=C(C)CCN2CCCCc3nc(C)c(C)cc32)[C@@H](CO)O1 | 1.14 | -0.406 | -0.804 | -0.102 (inactive) | 0.497 | 1.29 | 1.51 | 1.43 | 1.63 | 1.5
15 | CCN1C(=O)[C@H]2[C@H]3[C@H](O)[C@H](O)CC(=NO[C@@H]4O[C@H](COC(C)=O)[C@@H](OC(C)=O)[C@H](OC(C)=O)[C@H]4OC(C)=O)[C@@H]3CC[C@H]2C1=O | 0.579 | 0.0594 | -0.601 | 0.5 (inactive) | 0.868 | 0.612 | 0.591 | 1.11 | 0.735 | -0.371
16 | COC(=O)[C@H](C)NC(=O)CCC1CC(OC(=O)NCc2ccc3c(c2)OCO3)CC2(CCCC(COC(=O)NCCCN3CCCC3=O)O2)O1 (stereo not given in full) | 0.842 | -0.286 | -0.189 | 0.245 (inactive) | 0.601 | 1.28 | 0.638 | 0.856 | 1.41 | -0.109
17 | CON=C(C)CCC(=O)OC[C@H]1O[C@H](C#Cc2ccccc2)C=C[C@@H]1Oc1ccc(C)cc1 | 0.699 | 0.0281 | -0.22 | 0.825 (inactive) | 0.19 | -0.252 | 0.252 | 0.407 | 0.572 | 0.719
18 | CC(C)[C@@H](OCc1ccccc1)[C@H](C)C=NOC[C@@H](O)[C@H]1O[C@@H]2OC(C)(C)O[C@@H]2[C@H]1O | 0.635 | -0.0784 | -0.609 | -0.262 (inactive) | 0.355 | 0.151 | 0.677 | 0.628 | 0.254 | -0.519
19 | O=C1[C@H]2[C@H]3[C@H](O)[C@H](O)CC(=NO[C@@H]4O[C@H](CO)[C@@H](O)[C@H](O)[C@H]4O)[C@H]3CC[C@H]2C(=O)N1c1ccc(F)cc1F | -0.134 | 0.0579 | 0.129 | 0.324 (inactive) | -0.0077 | -0.444 | 0.172 | 0.0345 | -0.494 | -1.81
20 | COC(=O)[C@H](C)NC(=O)CCC1CC(OC(=O)NCc2cccc3ccccc23)CC2(CCCC(COC(=O)NCc3cccc(C(F)(F)F)c3)O2)O1 (stereo not given in full) | 0.988 | -0.0508 | -0.134 | -1.39 (inactive) | 0.908 | 0.611 | 0.473 | 0.677 | 0.303 | -0.108
21 | CCN(CC)CC(O)CN1CCCCc2nc(C)c(C)cc21 (stereo not given) | -0.145 | -0.33 | -0.485 | -1.7 (inactive) | 0.507 | 0.709 | 0.256 | 0.42 | 0.701 | 0.29
22 | O=C1[C@H]2[C@H]3[C@H](O)[C@H](O)CC(=NOCc4ccccc4)[C@H]3CC[C@H]2C(=O)N1C1CCCCC1 | 0.817 | -0.163 | -0.301 | 0.395 (inactive) | 0.378 | 0.338 | 0.511 | 0.448 | 0.79 | -0.0077
23 | CCN1C(=O)[C@H]2[C@H]3[C@H](O)[C@H](O)CC(=NOCC=C(C)CCC=C(C)C)[C@@H]3CC[C@H]2C1=O | 0.882 | -0.214 | -0.717 | 0.486 (inactive) | 1.21 | 0.938 | 1.53 | 0.972 | 1.16 | 1.18
24 | COC(=O)[C@@H]1CC[C@H](C)[C@@H](c2ccc(Br)cc2)N1 | -0.725 | 0.297 | 0.321 | -0.181 (inactive) | -0.0529 | -0.879 | 0.377 | -0.391 | 0.187 | 0.894
25 | CCOC(=O)[C@H](Cc1ccccc1)NC(=O)CCC1CC(OC(=O)NCc2cccc3ccccc23)CC2(CCCC(COC(=O)NCCc3ccc(Cl)cc3)O2)O1 (stereo not given in full) | 0.519 | -0.217 | -0.603 | -0.84 (inactive) | 0.718 | 0.24 | 0.104 | 0.588 | 0.621 | 0.145
26 | C[C@@H]1CC[C@@H](C(=O)O)N[C@H]1c1cccc(N2CCOCC2)c1 | 0.168 | -0.191 | -0.449 | -1.02 (inactive) | 0.631 | 0.74 | 0.797 | 0.409 | 0.109 | 0.0223
27 | CCc1cc2c(nc1CC)CCN(CCC(C)=NOC[C@@H](C)[C@H](OCc1ccccc1)C(C)C)C2 | -0.482 | -0.375 | -0.244 | -1.3 (inactive) | -1.58 | -1.04 | -0.812 | -1.28 | -1.06 | -0.187
